Screening results as filed in PubChem BioAssay.
BRCA1 expr act: activators of BRCA1 expression. Potency, µM (series often up to 46.1 µM), usual class: activators. MCF7-BRCA1-FFLuc reporter, luminescence, 48 h; response scale: scaled: vehicle 0%, 10 µM genistein 100%. hit rate 1.1% among 380,000; further: nearly all actives have a fitted effect of over 80% in size
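48 h compound treatment of MCF7-BRCA1-FFLuc cells (phenol-red free MEM, 37 °C), then 15 min with luciferase substrate and luminescence imaging.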
Giardia kill: kills Giardia lamblia; Giardia lamblia trophozoite viability; activity change, % at 7.66 µM, hits read low; hit rate 0.15% among 340,000; AID 540267; in the data active means activity change below about -80%; inconclusive means between about -30% and that limit;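 further: parasites exposed to compound for two days anaerobically before the ATP read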
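Viability, read as ATP luminescence: trophozoites at 100 cells/well, compound added, 48 hrs anaerobic at 37 deg C, then 15-30 min room-temperature development before reading.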
TrxR1 substrate: rat thioredoxin reductase 1 substrate activity. O89049. purified TrxR1 substrate turnover, NADPH consumption readout. Potency, µM (series often up to 114 µM). hit rate 0.01% among 390,000; further: nearly all actives have a fitted effect of over 50% in size
Target sequence (O89049 whole entry, looked up): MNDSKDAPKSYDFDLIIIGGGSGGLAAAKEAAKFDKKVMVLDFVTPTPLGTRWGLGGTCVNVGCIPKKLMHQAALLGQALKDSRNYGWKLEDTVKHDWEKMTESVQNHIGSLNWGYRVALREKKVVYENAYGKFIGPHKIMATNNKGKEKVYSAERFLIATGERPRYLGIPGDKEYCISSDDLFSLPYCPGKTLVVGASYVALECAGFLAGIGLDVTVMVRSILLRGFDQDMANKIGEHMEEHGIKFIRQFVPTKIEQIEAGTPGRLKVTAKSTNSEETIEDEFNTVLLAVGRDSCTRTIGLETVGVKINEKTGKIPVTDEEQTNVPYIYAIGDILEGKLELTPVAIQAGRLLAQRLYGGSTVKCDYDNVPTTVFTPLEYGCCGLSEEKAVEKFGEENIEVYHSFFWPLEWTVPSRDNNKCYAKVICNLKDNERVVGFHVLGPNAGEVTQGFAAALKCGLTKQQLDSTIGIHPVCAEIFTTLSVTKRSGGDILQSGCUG
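Rat TrxR1, dispensed at 90 nM, was prereduced with 400 uM NADPH (final) for 5 min at ~22 deg C, then incubated with compound 15 min before 400 uM selenite. A first-read NADPH fluorescence drop versus no-compound background flagged substrates.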
IL2 activator: IL-2 activation | IL-2 activation reporter assay, cell-based qHTS; stimulated with anti-CD3/CD4/CD28 beads; in transgenic mouse T cells | activation, % (series mostly up to about 46 µM) | hit rate 0.065% among 360,000 | AID 652025; in the data active means activation above about 50%; inconclusive means mostly about 30% to 49%
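First, unstimulated transgenic mouse T cells were exposed to compound for 60 min. Next, anti-CD3/anti-CD4-coated beads with anti-CD28 were added. Finally, after 18 h at 37 degrees C, EGFP and DsRed were imaged.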
IDH1 R132H inh: human IDH1 R132H inhibition; O75874; IDH1-R132H enzyme, NADPH consumption, diaphorase/resazurin fluorescence; Potency, µM (highest dose often 76.6 µM), actives largely listed as inhibitors; hit rate 0.093% among 390,000; further: nearly all actives have a fitted effect of over 65% in size
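IDH1-R132H (0.5 ug/mL dispensed) in pH 7.5 Tris buffer was preincubated 30 min with compound, then given a substrate mix of 0.016 mM NADPH and 2 mM alpha-KG for 80 min at room temperature; remaining NADPH was read by diaphorase/resazurin fluorescence.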
TrxR1 inh: rat TrxR1 inhibition | AID 588453 | Potency, µM (titrated, usually from 114 µM), actives largely listed as inhibitors | recombinant rTrxR1, NADPH fluorescence consumption, selenite substrate | hit rate 1% among 390,000; further: nearly all actives have a fitted effect of over 65% in size
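Rat TrxR1 (90 nM in the dispensed reagent) was pre-reduced with 400 uM NADPH for 5 min at room temperature, then incubated with compound for 15 min. After 400 uM selenite was added, NADPH fluorescence (Ex 340/Em 450 nm) was followed for 8 min.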
Each line names hits and unclear results; the compound was inactive in the other large screens. Sampled rows, rich in hits. Any-hit rate of the full collection: about 2.2%. Unless noted, the call rests on the fitted dose curve; in most records, active means well fitted curve in the direction sought with a large enough effect; inconclusive means small, poorly fitted or top-dose-only effect, or another doubt; inactive means no such curve, though single readings can be large; an effect the other way counts as inactive or inconclusive.

O=C(O)c1ccc(COc2ccc(CO)cc2Cl)cc1	BRCA1 expr act 7.9µM
COc1ccc(N2C(=O)CC(Sc3ncn[nH]3)C2=O)c(OC)c1 (configuration not stated)	TrxR1 inh 0.5µM
CC1CN(c2ncnc3c2cnn3-c2ccc(Cl)cc2)CC(C)O1 (configuration not stated)	BRCA1 expr act 3.2µM
CCc1ccc(-c2cn3c(n2)sc2cc(C(=O)NC4CCCCCC4)ccc23)cc1	none (no result: BRCA1 expr act, Giardia kill, IL2 activator)
Cc1ccc(C2=NN(C(=O)CCl)C(c3cccs3)C2)o1 (configuration not stated)	TrxR1 inh 10µM
CC(=O)N1N=C(c2ccco2)CC1c1cccs1 (configuration not stated)	TrxR1 inh inconclusive
CCCCS/C(=C(/C#N)C(N)=O)c1cc2c([nH]1)CCCC2	TrxR1 inh 45µM
O=C(Cc1cccs1)Nc1ccc(N2CCOCC2)cc1	BRCA1 expr act 7.9µM
O=C(c1ccc(OCC2CCCO2)cc1)N1CCc2ccccc2C1 (configuration not stated)	BRCA1 expr act 11µM
CCc1cc(C(=O)NNC(=S)Nc2ccccc2C)cs1	BRCA1 expr act 10µM
COc1ccc(/C=N/N2CCOCC2)cc1O	none
O=C(CCCc1ccccc1)Nc1cccc([N+](=O)[O-])c1	BRCA1 expr act 13µM
FC(F)(F)c1cc(-c2ccco2)nc(NCc2ccccc2)n1	TrxR1 inh inconclusive
CCOc1cc(/C=C2\NC(=O)NC2=O)cc([N+](=O)[O-])c1O	TrxR1 inh 50µM
CCOc1ccccc1NC(=O)Nc1cc(C(=O)NCc2ccc(C)cc2)ccc1N1CCCC1	none (no result: BRCA1 expr act, Giardia kill, IL2 activator)
CCC(=O)N(CCC(c1ccco1)c1ccccc1OC)Cc1cccs1 (configuration not stated)	TrxR1 inh 35µM
Cc1cc(C)c2nc(N3C(=O)C(O)=C(C(=O)c4ccco4)C3c3cccc(O)c3)sc2c1 (configuration not stated)	IDH1 R132H inh 37µM, TrxR1 inh inconclusive
C/C(=N\NC(=O)c1ccn(C)n1)c1ccc(NC(=O)C2CCCC2)cc1	none
COc1ccccc1N1CSC2=C(C#N)C(c3ccc(SC)cc3)CC(=O)N2C1 (configuration not stated)	TrxR1 inh 13µM
Cc1noc(/C=C/c2cccs2)c1S(=O)(=O)N1CCC(C(=O)NCc2ccccc2Cl)CC1	none (no result: BRCA1 expr act, Giardia kill, IL2 activator)
Cc1cnc(-c2nnc(N(C)C(=O)C3CCOC3)s2)cn1 (configuration not stated)	BRCA1 expr act 7.94µM
Cc1cccc(N(CC(=O)NCCSCc2ccco2)S(=O)(=O)c2ccccc2)c1	TrxR1 inh 11µM
CCOC(=O)c1c(C)c(-c2ccccc2)n(CC(=O)Nc2cc(OC)cc(OC)c2)c1C	none (no result: Giardia kill, IL2 activator)
O=C1CN(c2ccccc2)C(=S)N1C(=O)c1ccc(Br)cc1	BRCA1 expr act 3.2µM
Nc1ccc2oc(=O)c3ccccc3c2c1	BRCA1 expr act 11µM
O=C(COc1ccc(Cl)cc1)Nc1ccccc1C(=O)OCc1cc(=O)n2ccsc2n1	none (no result: BRCA1 expr act, Giardia kill, IL2 activator)
CN1CCC2(CC1)N=C(c1ccc(F)cc1)C(=S)N2C(=O)c1ccccc1	TrxR1 inh 5.01µM
Cn1c(=O)c2c(-c3ccccc3)n3c(c2n(C)c1=O)C(c1ccc([N+](=O)[O-])cc1)Nc1ccccc1-3 (configuration not stated)	none (no result: BRCA1 expr act, Giardia kill, IL2 activator)
CSc1nn(Cc2ccccc2C)c(NC(C)=O)c1S(=O)(=O)c1ccc(C)cc1	none (no result: Giardia kill, IL2 activator)
CCCCCCCN(C(=O)CCl)c1ccccc1C	TrxR1 inh 79µM
CCc1cc(=O)[nH]c(SCc2nc(-c3ccccc3)no2)n1	none (no result: BRCA1 expr act, Giardia kill, IL2 activator)
CCn1nccc1C(=O)Nc1ccc(Cl)cc1Cl	BRCA1 expr act 10µM
O=C(Nc1ccc2ccccc2n1)c1ccccc1Cl	none
CCOC(=O)c1c(NC(=O)c2nc(S(C)(=O)=O)ncc2Cl)sc(C(C)=O)c1C	TrxR1 inh 1.4µM (no result: BRCA1 expr act, Giardia kill, IL2 activator)
CCC(=O)Nc1ccc(C2C(=O)c3ccccc3C2=O)cc1	Giardia kill -82
CN(Cc1ccccc1)C(=O)c1nc(-c2ccc(Cl)cc2)n2c1CCCCC2	none (no result: BRCA1 expr act, Giardia kill, IL2 activator)
Cc1cccc(N(Cc2cc3ccc(C)cc3[nH]c2=O)C(=O)c2ccco2)c1	TrxR1 inh 35µM
Cc1cc(C(=O)COC(=O)c2ccc(NC(=O)CC#N)cc2)c(C)n1CC(F)(F)F	BRCA1 expr act inconclusive (no result: Giardia kill, TrxR1 substrate, TrxR1 inh)
CCn1cnc2cc(NCc3ccccc3Cl)ccc21	BRCA1 expr act inconclusive
O=C(Nc1ccc(Br)cc1F)c1ccc2nc(CCc3ccccc3)oc2c1	BRCA1 expr act inconclusive (no result: Giardia kill, IL2 activator)
CCCCN1C(C(=O)c2ccccc2)=C(OC(=O)CC)c2ccccc2S1(=O)=O	none (no result: BRCA1 expr act, Giardia kill, IL2 activator)
O=C(/C=C/c1ccc2c(c1)OCCO2)c1ccccc1	BRCA1 expr act 7.08µM, TrxR1 inh inconclusive
COc1ccsc1NC(=O)OCc1ccc(Cl)cc1	BRCA1 expr act 13µM
Cc1occc1C(=O)N/N=C/C=C/c1ccc(N(C)C)cc1	BRCA1 expr act inconclusive
CCOc1ccc(CNC(=O)CCCn2c(=O)c3cccn3c3ccc(F)cc32)cc1	none (no result: BRCA1 expr act, Giardia kill, IL2 activator)
COc1cc2c(NC3CCN(C)CC3)nc(N3CCCN(C)CC3)nc2cc1OCC1CCCCN1 (configuration not stated)	TrxR1 inh inconclusive (no result: Giardia kill, IL2 activator, IDH1 R132H inh)
COc1cc(/C=C/c2nc3cc(Cl)ccc3c(=O)n2-c2ccc(C)cc2C)cc(OC)c1OC	none (no result: BRCA1 expr act, Giardia kill, IL2 activator)
CC[n+]1ccnc2ccccc21	TrxR1 inh inconclusive (no result: Giardia kill, IL2 activator, IDH1 R132H inh)
CSc1nc(-c2ccco2)nn1C(=O)c1ccccc1	TrxR1 inh 20µM
CC(=O)Nc1cccc(/C(C)=N/NC(=O)c2cccs2)c1	BRCA1 expr act inconclusive
CCc1ccc(NC(=O)c2cc(=O)c3ccc(C)c(C)c3o2)cc1	none (no result: BRCA1 expr act, Giardia kill, IL2 activator)
CCN(C(=O)c1ccccc1F)c1nc(-c2ccc(OC)cc2)cs1	BRCA1 expr act 7.9µM
Cc1ccc(S(=O)(=O)CNC(=S)c2ccc3ccccc3c2)cc1	TrxR1 inh 40µM
CSCCC(=O)Nc1ccc(C(C)=O)cc1	BRCA1 expr act 13µM, TrxR1 inh inconclusive
COc1cc2nc(CCc3nc4cc(OC)c(OC)cc4[nH]3)[nH]c2cc1OC	none (no result: BRCA1 expr act, Giardia kill, IL2 activator, IDH1 R132H inh)
COc1ccc(NC(=O)CSc2nc3ccccc3n2Cc2cccc(OC)c2)cc1	none (no result: BRCA1 expr act, Giardia kill, IL2 activator)
Cc1nc2ccc(S(=O)(=O)NC(CC(C)C)C(=O)NCc3ccc(Cl)cc3)cc2s1 (configuration not stated)	none (no result: BRCA1 expr act, Giardia kill, IL2 activator)
CC(=O)c1cccc(NC(=O)NCc2ccc3c(c2)OCO3)c1	none
Cc1ccc(NC(=O)c2sc3nc(CCl)[nH]c(=O)c3c2C)c(C)c1	BRCA1 expr act 11µM, TrxR1 inh inconclusive
COc1cccc(NC(=O)Nc2ccc3c(c2)OCO3)c1	BRCA1 expr act 2.82µM
